Source: PubChem BioAssay (NCATS)
Inconclusive results are not listed. Activity calls are given as the source filed them. Calls follow the shape of the dose curve; as a rule, active = well fitted curve in the direction sought with a large enough effect; inconclusive = small, poorly fitted or top-dose-only effect, or another doubt; inactive = no such curve, though single readings can be large; an effect the other way counts as inactive or inconclusive.

Assays:
[1] = tested on: CRL-7250; test: Cytotoxic Profiling of Annotated Libraries Using Quantitative High-Throughput Screening (AID 1296008); conditions: Five cell lines viability, CellTiter-Glo ATP luminescence, 48-72 h; max response: hits give low values; also: nearly all actives have a fitted effect of over 60% in size; as to max response: % is scaled to controls: 0 for no effect and ±100 for the full control effect
Method in brief: (§1)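 Cells exposed to compounds for 48 or 72 hr at 37 degrees Celsius. Viability read as ATP-coupled luminescence with CellTiter-Glo after 10 min at room temperature.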

[2] = tested on: HEK293; test: as above; conditions: Five cell lines viability, CellTiter-Glo ATP luminescence, 48-72 h; max response: hits give low values
Method in brief: as §1

[3] = tested on: HaCat; test: as above; conditions: Five cell lines viability, CellTiter-Glo ATP luminescence, 48-72 h; max response: hits give low values
Method in brief: as §1

[4] = tested on: KB-3-1; test: as above; conditions: Five cell lines viability, CellTiter-Glo ATP luminescence, 48-72 h; max response: hits give low values
Method in brief: as §1

[5] = tested on: NIH3T3; test: as above; conditions: Five cell lines viability, CellTiter-Glo ATP luminescence, 48-72 h; max response: hits give low values
Method in brief: as §1

[6] = tested on: HACAT; test: qHTS assay to identify novel small-molecules to repurpose for Merkel cell carcinoma treatment (AID 1296009); conditions: MCC and control cell lines, CellTiter-Glo viability, 72 h; at 44.8 µM (top of the series) unless noted; also: nearly all actives have a fitted effect of over 60% in size
Method in brief: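 Cells were treated for 72 hr at 37 degree celsius with compounds in 8- or 11-point dose response. Viability was read by CellTiter-Glo luminescence, normalized to no-cell (cytotoxicity) and DMSO controls.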

[7] = tested on: C33A; test: Primary qHTS to identify gynecologic anti-cancer compounds using libraries of approved drugs and bioactive compounds (AID 1345084); conditions: Gynecologic cancer cell panel viability, ATPlite luminescence, 48 h; series mostly up to 57.5 µM; also: % is scaled to controls: 0 for no effect and ±100 for the full control effect; nearly all actives have a fitted effect of over 55% in size
Method in brief: (§2)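 Cells, 1,000 per well, were allowed to settle for 16 h at 37 C before compound addition. Five concentrations were tested for 48 h, and viability was read by ATPlite luminescence after 15 min at room temperature.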

[8] = tested on: CAOV3; test: as above; conditions: Gynecologic cancer cell panel viability, ATPlite luminescence, 48 h; series mostly up to 57.5 µM
Method in brief: as §2

[9] = tested on: CASKI; test: as above; conditions: Gynecologic cancer cell panel viability, ATPlite luminescence, 48 h; series mostly up to 57.5 µM
Method in brief: as §2

[10] = tested on: Es-2; test: as above; conditions: Gynecologic cancer cell panel viability, ATPlite luminescence, 48 h; series mostly up to 57.5 µM
Method in brief: as §2

[11] = tested on: HeLa; test: as above; conditions: Gynecologic cancer cell panel viability, ATPlite luminescence, 48 h; series mostly up to 57.5 µM
Method in brief: as §2

[12] = tested on: Hek293T; test: as above; conditions: Gynecologic cancer cell panel viability, ATPlite luminescence, 48 h, control line for the selectivity index; series mostly up to 57.5 µM
Method in brief: as §2

[13] = tested on: JEG-3; test: as above; conditions: Gynecologic cancer cell panel viability, ATPlite luminescence, 48 h; series mostly up to 57.5 µM
Method in brief: as §2

CC(=O)O[C@H]1C[C@@H](O)C(C)(C)C2C[C@@H](OC(C)=O)[C@]3(C)C(CC[C@@]4(C)[C@H](c5ccoc5)OC(=O)[C@H]5O[C@]543)[C@]21C (stereo partly specified)
inactive: max response [1] -9.34% | max response [2] -3.17% | outcome [3] | outcome [4] | max response [5] 1.84% | outcome [6] inactive [at 17.4 µM] | Potency [7] | Potency [8] | outcome [9] | Potency [10] | Potency [11] | Potency [12] | Potency [13]

CC(=O)O[C@H]1[C@H](OC(=O)C(C)C)[C@]2(C)OC3(CC[C@]2(C)[C@H]2CCC[C@]4(CO4)[C@]12C)COC(=O)C3 (stereo partly specified)
inactive: max response [1] -5.19% | max response [2] -0.769% | outcome [3] | max response [4] 4.61% | max response [5] -0.316% | outcome [6] inactive [at 17.4 µM] | Potency [7] | Potency [8] | outcome [9] | Potency [10] | Potency [11] | Potency [12] | Potency [13]

Cc1occc(=O)c1O[C@@H]1O[C@H](CO[C@@H]2OC[C@](O)(CO)[C@H]2O)[C@@H](O)[C@H](O)[C@H]1O
inactive: outcome [1] | max response [2] 0.165% | outcome [3] | outcome [4] | max response [5] 1.4% | outcome [6] inactive [at 17.4 µM] | Potency [7] | Potency [8] | outcome [9] | Potency [10] | Potency [11] | Potency [12] | Potency [13]

C/C=C(\C)C(=O)OC[C@H]1O[C@@H](O[C@H]2[C@@H](O[C@H]3O[C@H](CO)[C@@H](O)[C@H](O)[C@H]3O[C@@H]3O[C@H](CO)[C@@H](O)[C@H](O)[C@H]3O)O[C@H](COC(=O)/C(C)=C/C)[C@@H](O)[C@@H]2O)[C@H](O)[C@@H](O)[C@@H]1O
inactive: outcome [1] | max response [2] -5.43% | outcome [3] | max response [4] -3.26% | max response [5] 3.7% | outcome [6] inactive [at 9.27 µM] | activity change, negative = cytotoxicity [7] 7.95% [at 11.6 µM] | activity change, negative = cytotoxicity [8] 13.6% [at 11.6 µM] | activity change, negative = cytotoxicity [9] -6.51% [at 11.6 µM] | activity change, negative = cytotoxicity [10] -0.184% [at 11.6 µM] | activity change, negative = cytotoxicity [11] -3.59% [at 11.6 µM] | activity change, negative = cytotoxicity [12] 2.97% [at 11.6 µM] | activity change, negative = cytotoxicity [13] -0.345% [at 11.6 µM]

O=C(O)[C@H]1Cc2ccccc2CN1
inactive: max response [1] 1.62% | max response [2] 4.72% | outcome [3] | max response [4] 0.759% | max response [5] 4.47% | outcome [6] inactive [at 4.96 µM] | activity change, negative = cytotoxicity [7] -12.5% [at 6.55 µM] | activity change, negative = cytotoxicity [8] 20.2% [at 6.55 µM] | activity change, negative = cytotoxicity [9] -0.242% [at 6.55 µM] | activity change, negative = cytotoxicity [10] -0.653% [at 6.55 µM] | activity change, negative = cytotoxicity [11] 1.2% [at 6.55 µM] | activity change, negative = cytotoxicity [12] 13.1% [at 6.55 µM] | activity change, negative = cytotoxicity [13] 1.96% [at 6.55 µM]

CC[C@H](C)[C@H](NC(=O)[C@H](Cc1ccc(O)cc1)NC(=O)[C@@H](N)C(C)C)C(=O)N[C@@H](Cc1cnc[nH]1)C(=O)N1CCC[C@H]1C(=O)N[C@@H](Cc1ccccc1)C(=O)O
inactive: outcome [1] | max response [2] 0.716% | outcome [3] | outcome [4] | outcome [5] | outcome [6] inactive [at 4.96 µM] | activity change, negative = cytotoxicity [7] 19.1% [at 6.55 µM] | activity change, negative = cytotoxicity [8] 20.7% [at 6.55 µM] | activity change, negative = cytotoxicity [9] -0.165% [at 6.55 µM] | activity change, negative = cytotoxicity [10] 0.0528% [at 6.55 µM] | activity change, negative = cytotoxicity [11] 25.4% [at 6.55 µM] | activity change, negative = cytotoxicity [12] 1.27% [at 6.55 µM] | activity change, negative = cytotoxicity [13] 1.86% [at 6.55 µM]

CC1(C)Oc2ncnc(N)c2N=C1c1ccc(C2CCC(CC(=O)O)CC2)cc1 (stereo unspecified)
inactive: max response [1] 3.48% | max response [2] 0.549% | outcome [3] | outcome [4] | max response [5] 0.325% | outcome [6] | Potency [7] | Potency [8] | outcome [9] | Potency [10] | Potency [11] | Potency [12] | Potency [13]

CCCC/C=C\CCCCCc1cc(=O)c2ccccc2n1C
inactive: max response [1] -5.2% | max response [2] -7.72% | outcome [3] | outcome [4] | outcome [5] | outcome [6] | Potency [7] | Potency [8] | outcome [9] | Potency [10] | Potency [11] | Potency [12] | Potency [13]

Cc1c(NC(=O)N2CCOCC2)ccc2c1c1ccccc1n2C(C)C
inactive: outcome [1] | max response [2] -7.57% | outcome [3] | max response [4] 3.33% | max response [5] -1.53% | outcome [6] | Potency [7] | Potency [8] | outcome [9] | Potency [10] | Potency [11] | Potency [12] | Potency [13]

N[C@@H](CCNCc1ccc(Cl)cc1)C(=O)N1CCCCC1
inactive: outcome [1] | max response [2] 2.57% | outcome [3] | max response [4] 7.85% | max response [5] -2.5% | outcome [6] | Potency [7] | Potency [8] | outcome [9] | Potency [10] | Potency [11] | Potency [12] | Potency [13]

COc1cncc(C#Cc2ccccn2)c1
inactive: max response [1] 4.39% | max response [2] 2.17% | outcome [3] | max response [4] -1.99% | max response [5] -3.14% | outcome [6] | Potency [7] | Potency [8] | outcome [9] | Potency [10] | Potency [11] | Potency [12] | Potency [13]

CSC(=O)OCC1=C[C@@H]2OC(=O)C3=CO[C@@H](O[C@@H]4O[C@H](CO)[C@@H](O)[C@H](O)[C@H]4O)[C@H]1[C@@H]32
inactive: max response [1] -1.2% | max response [2] -0.187% | outcome [3] | outcome [4] | max response [5] 1.53% | outcome [6] inactive [at 17.4 µM] | Potency [7] | Potency [8] | outcome [9] | Potency [10] | Potency [11] | Potency [12] | Potency [13]
